# ELG1 DNA repair = inhibitors of ELG1-dependent DNA repair in HEK293T cells; HEK293T ELG1-luciferase reporter, luminescence, 16 h; DNA damage induced by 5-fluorouridine; 330,000 tested, 2.3% active; Potency, µM (top dose mostly 46.1 µM), for the others: at the top dose activity change, negative = inhibition, most hits filed as inhibitors; AID 504467; further: potency means the concentration at half of the fitted maximal effect; nearly all actives have a fitted effect of over 55% in size
#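 Overnight (16 hr) co-exposure of 2,000 cells/well to 5-fluorouridine and compound at 37 °C preceded detection. Luciferase was quantified via ONE-Glo luminescence; loss of signal denotes inhibition.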
# RORg inh = blocks mouse ROR gamma transcriptional activity; Drosophila S2 Gal4-RORgamma UAS-luciferase reporter, 20 h; Potency, µM (highest dose often 53.6 µM), inactives show at the top dose activity change, negative = inhibition, hits mostly inhibitors; 310,000 tested, 5.4% active; further: potency means the concentration at half of the fitted maximal effect; nearly all actives have a fitted effect of over 60% in size
#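 In this cell-based reporter format, copper sulfate (700 uM final) drives Gal4–ROR gamma fusion expression from a metallothionein promoter in Drosophila Schneider cells; compounds preincubated 1 hr, reporter read after 20 hr at ambient temperature.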
# TSHR antagonist = blocks TSH signaling through the human TSH receptor | P16473 | TSHR-expressing cells, TSH-stimulated cAMP HTRF, 2 h; hits give low values | activity change, negative = inhibition, % at 11.5 µM | 330,000 tested, 0.2% active | AID 504810;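 active means activity change below a set negative limit, meaning inhibition stronger than a set level, cut at about -70% in these data; inconclusive means activity change between two set negative limits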
# Target sequence (P16473 whole entry, looked up): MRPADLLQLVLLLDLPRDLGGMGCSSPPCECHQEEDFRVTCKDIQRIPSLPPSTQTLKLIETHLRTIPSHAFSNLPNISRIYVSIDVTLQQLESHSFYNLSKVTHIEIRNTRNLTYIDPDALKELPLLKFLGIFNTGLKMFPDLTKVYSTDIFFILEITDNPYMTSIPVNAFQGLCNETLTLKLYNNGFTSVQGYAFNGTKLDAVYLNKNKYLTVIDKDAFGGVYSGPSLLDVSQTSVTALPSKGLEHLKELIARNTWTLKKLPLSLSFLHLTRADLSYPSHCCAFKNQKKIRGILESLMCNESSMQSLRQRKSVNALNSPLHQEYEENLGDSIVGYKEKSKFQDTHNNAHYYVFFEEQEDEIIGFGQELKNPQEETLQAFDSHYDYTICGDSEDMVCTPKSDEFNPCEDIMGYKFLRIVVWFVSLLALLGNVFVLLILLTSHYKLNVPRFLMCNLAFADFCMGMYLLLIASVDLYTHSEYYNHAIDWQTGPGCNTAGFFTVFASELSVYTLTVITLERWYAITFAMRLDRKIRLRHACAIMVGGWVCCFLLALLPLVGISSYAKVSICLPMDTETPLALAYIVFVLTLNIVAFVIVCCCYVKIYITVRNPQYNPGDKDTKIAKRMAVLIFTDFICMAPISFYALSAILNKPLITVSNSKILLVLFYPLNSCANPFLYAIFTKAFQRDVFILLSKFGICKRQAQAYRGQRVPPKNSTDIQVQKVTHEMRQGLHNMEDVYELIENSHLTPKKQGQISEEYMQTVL
#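 Cell-based HTRF cAMP assay; TSHR cells + compound, TSH EC80 (4nM final), 2 h, 37 deg C. Lysis with anti-cAMP cryptate and cAMP-d2, 30 min RT, read 665/620 nm.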
# Coupling enz = coupling enzyme interference in Giardia aldolase counter-screen | AID 2472 | coupling enzyme system counterscreen, AmpLite Red fluorescence | activity change, negative = inhibition, % at 58.2 µM, hits read low | 290,000 tested, 0.67% active; in the data active means activity change below about -30%
#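 Counterscreen of the coupled detection system alone, without aldolase: glyceraldehyde-3-phosphate coupling enzymes plus AmpLite Red readout. Compounds at 57.5 uM final, 10 min RT preincubation, 20 min RT reaction, fluorescence 525/598 nm.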
# VP16 counter = inhibits Gal4-VP16 luciferase reporter, ROR gamma counter-screen; Drosophila S2 Gal4-VP16 UAS-luciferase, luminescence, 20 h; AID 2546; Potency, µM (top dose mostly 53.6 µM), inactives show top-dose activity, negative = inhibition, hits mostly inhibitors; 310,000 tested, 3.5% active;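 further: Gal4-VP16 expression switched on by copper sulfate through the metallothionein promoter; potency means the concentration at half of the fitted maximal effect; nearly all actives have a fitted effect of over 50% in size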
# * marks the source's active call; other numbers are inactive results; ? = inconclusive; · = not tested or not shown; [ ] = remark or other dose. Compounds with a hit are over-represented: about 8% of the library has one in this group of screens. Unless noted, the call rests on the fitted dose curve; in most records, active means well fitted curve in the direction sought with a large enough effect; inconclusive means small, poorly fitted or top-dose-only effect, or another doubt; inactive means no such curve, though single readings can be large; an effect the other way counts as inactive or inconclusive. On the % scale 0 is the no-effect control and ±100 the full control effect.
SMILES,ELG1 DNA repair,RORg inh,TSHR antagonist,Coupling enz,VP16 counter
CC(C)C[C@H](NC(=O)[C@H](Cc1ccccc1)C[C@@H](O)[C@H](Cc1ccccc1)NC(=O)OC(C)(C)C)C(=O)N[C@@H](Cc1ccccc1)C(N)=O,·,?,·,1.1,?
CC1CCN(C(=S)NC(=O)c2cccs2)CC1,-25.3%,0.251µM*,1.1,-1.3,0.891µM*
CC(C)C[C@H](NC(=O)c1nc[nH]c1C(=O)N(C)Cc1ccccc1)C(=O)OCc1ccccc1,9.2%,-10.9%,-15.8,-4.7,3.55µM*
CSCCC(NS(=O)(=O)c1ccc(Cl)cc1)C(=O)OCC(=O)c1c(C)[nH]c2ccccc12 (stereo not drawn),?,?,-39.7,-17.8,15.8µM*
CCOc1ccc(C(=O)N/N=C(\c2ccccc2)c2ccccn2)cc1,?,0.199µM*,-12.6,1.0,0.0562µM*
O=C(Nc1ccc(F)cc1)C1CCN(C(=O)c2ccc(F)cc2)CC1,0.7%,·,-6.2,·,·
Cc1ccc(S(=O)(=O)Nc2ccc(N=Nc3ccc(O)cc3)cc2)cc1,?,-7.6%[10 µM],-74.9*,9.1,-6.2%
O=C(C1CCN(c2nnc(N3CCCC3=O)s2)CC1)N1CCN(c2cccc(C(F)(F)F)c2)CC1,?,43.7%,-26.8,-0.8,?
CC1(C)CC[C@]2(C)CC[C@@]3(C)C(=CCC4[C@@]5(C)CCC(O)C(C)(C)C5CC[C@@]43C)C2C1 (stereo partly drawn),·,10.8%,·,2.7,-2.8%
COc1cccc(C2=CC(=O)C[C@H](c3ccc(Cl)cc3)C2)c1OC,20.6µM*,·,-24.8,·,·
N#Cc1ccc(CN2C=NS(=O)(=O)c3ccccc32)cc1,-13.5%,-18.1%,1.1,1.3,-4.6%
O=C(COC(=O)c1ccc(Br)cc1)NC(=O)NCc1ccccc1,3.3%,·,16.8,·,·
COc1ccc(S(=O)(=O)N2CCCCC2)cc1NC(=O)Cn1cnc2c1c(=O)n(C)c(=O)n2C,12.2%,·,-4.1,·,·
Nc1nonc1-n1nnc(C(=O)N/N=C/c2ccoc2)c1CSc1ccccc1,5.1%,15.8µM*,-6.4,·,?
O=C(CSc1nccn1Cc1ccc(F)cc1)Nc1ccc(F)cc1F,23.1µM*,2.4%,7.8,·,-21.8%
CCOC(=O)c1c(-c2ccccc2)csc1NC(=O)CCN1CCOCC1,23.1µM*,-8.2%,24.4,-16.7,2.5%
O=C(N/N=C(\c1ccccc1)c1ccccn1)c1cccc([N+](=O)[O-])c1,?,0.447µM*,-4.7,0.5,-13.4%
C=CCS/C(N)=N\N=C\c1cc(Br)cc([N+](=O)[O-])c1O,-22.3%,0.316µM*,-10.7,-0.3,3.16µM*
COc1cccc(NC(=O)CN(C)C(=O)C(C)Sc2ccccc2)c1 (stereo not drawn),-8.4%,·,-9.2,·,·
S=C(Nc1ccccc1)Nc1nc2ccccc2n1CCOc1ccccc1,0.0%,1.12µM*,8.5,1.5,7.08µM*
CCn1ncc(Br)c1C(=O)Nc1nccs1,6.4%,12.6µM*,-0.8,-0.3,?
CCCC(=O)N1CCN(c2ccc(NC(=O)c3cc4ccccc4o3)cc2Cl)CC1,2.31µM*,0.1%,-86.7*,-40.2*,?
Cc1ccc(C)c(N2CCN(C(=O)C3CCCN(S(=O)(=O)c4c(C)noc4C)C3)CC2)c1 (stereo not drawn),14.6µM*,?,-17.0,-5.3,-23.4%
O=C(C1CCN(c2ncnc3c2nc2n3CCCCC2)CC1)N1CCCCC1,-0.5%,-13.3%,7.3,·,12.8%
O=[N+]([O-])c1ccc(/C=N/Nc2nc(N3CCCCC3)nc(N3CCCCC3)n2)o1,23.1µM*,-28.2%,4.1,-2.5,1.2%
O=C(O)c1cccc(S(=O)(=O)N2CCN(Cc3ccc4c(c3)OCO4)CC2)c1,1.0%,-15.7%,-8.2,5.7,-0.7%
COc1ccc(C(=O)CC(=O)C(=O)Nc2ccccc2C(F)(F)F)cc1,?,6.31µM*,-4.8,0.1,7.08µM*
CN1CCN(C(=S)NC(=O)c2cccc([N+](=O)[O-])c2)CC1,-5.9%,1µM*,0.4,0.6,1.26µM*
O=C(NCCc1ccc(Cl)cc1)Nc1ccc(F)cc1,-1.4%,4.5%,-1.7,3.3,19.6%[10 µM]
